In PubChem BioAssay (NCI):
The panel holds about 83,000 compounds, 20% with a hit somewhere; the sample as a whole holds those more often.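 Interpretation: 100, growth as untreated; towards 0, rising growth inhibition; 0, no net growth; 0 to -100, cell death. Compounds scoring below 10 were considered active.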 Unmarked numbers belong to inactive results. Active and inactive are the calls of the source.

Test system: MDA-MB-468 breast
Experiment: NCI-60 one-dose screen, 48 h (100 = growth as untreated, 0 = no growth, -100 = all killed)
Conditions: 10 µM unless noted

SMILES	growth
CN(C)CCCN=c1cc2c(=O)n(CCCN(C)C)c(=O)c3c(NCCCN(C)C)cc4c(O)n(CCCN(C)C)c(=O)c1c4c3-2	-53.2% (active)
CCN(CC)CCOc1nc2ccc(OC)cc2c2c1-c1ccc(OC)cc1C2=O	51.9%
CCOC(=O)C(=O)C=P(c1ccccc1)(c1ccccc1)c1ccccc1	114%
O=C1Cc2cc(CCn3cncn3)c(Cl)cc2N1	35.1%
COc1cccc(-c2nc3sccn3c2-c2ccnc(NCCNS(=O)(=O)c3c(Cl)cccc3Cl)c2)c1	56.8%
CCCn1c2cc(OCc3cn(-c4ccc(Br)cc4)nn3)ccc2c2ccnc(C)c21	25.6%
CC[N+](CC)(CCOCCOCC[N+](CC)(CC)Cc1ccc([N+](=O)[O-])cc1)Cc1ccc([N+](=O)[O-])cc1	97.9%
CCCCn1c(Cc2ccc(Cl)cc2)nc2cc(OC)c(OC)cc2c1=O	58.6%
O=C(C=C=Nc1ccccc1)C(=O)N=C=Cc1ccccc1	22%
COc1ccc(-c2nc3ccc(Cc4ccc5nc(-c6ccc(OC)cc6)[nH]c5c4)cc3[nH]2)cc1	-20.2% (active)
CCCCC[C@H]1CC=C2C(=O)C(Cl)=C[C@@H]2CC=CCCCC(=O)O[C@@H](CCCCC)CC=C2C(=O)C(Cl)=C[C@@H]2CC=CCCCC(=O)O[C@@H](CCCCC)CC=C2C(=O)C(Cl)=C[C@@H]2CC=CCCCC(=O)O1	50.2% [8 µM]
